# Assays:
# Assay in all cases: DAPPL (digital affinity profiling via proximity ligation, sequencing); 10 mM Tris-HCl pH 7.5, 50 mM NaCl, 1 mM DTT, 4% glycerol, room temperature, 30 min; GST-TFs on glutathione beads, 16-mer random dsDNA library, 0.1% formaldehyde crosslink after washing; high values mean tight binding
# Settings in all cases: protein: recombinant; tags: N-terminal GST; dsDNA, one strand shown
# FLI1 = target: T1, FLI1 (Homo sapiens, UniProt Q01543 1-452)
# T1 sequence: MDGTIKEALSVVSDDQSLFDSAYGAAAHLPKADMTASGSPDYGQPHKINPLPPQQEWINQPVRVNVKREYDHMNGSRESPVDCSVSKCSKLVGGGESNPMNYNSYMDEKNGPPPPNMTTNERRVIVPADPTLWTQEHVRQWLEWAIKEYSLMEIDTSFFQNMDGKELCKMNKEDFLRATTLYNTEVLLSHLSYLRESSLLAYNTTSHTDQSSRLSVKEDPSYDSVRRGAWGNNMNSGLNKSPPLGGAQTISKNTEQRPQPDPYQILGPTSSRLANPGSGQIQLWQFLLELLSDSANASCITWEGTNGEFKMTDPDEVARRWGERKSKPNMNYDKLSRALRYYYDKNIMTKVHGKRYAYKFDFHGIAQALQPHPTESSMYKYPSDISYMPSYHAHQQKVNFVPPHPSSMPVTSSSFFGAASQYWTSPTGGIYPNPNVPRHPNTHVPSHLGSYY
# Summary of the method: (§1)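 Human transcription factors carrying a GST fusion were produced in yeast, bound to glutathione beads, tagged with DNA barcodes and pooled together with a tag-only sample. Each pool was held with 200 nmole of a random double-stranded 16-mer DNA library in Tris/NaCl/DTT/glycerol buffer for 30 min at room temperature, then washed, crosslinked in 0.1% formaldehyde, proximity-ligated with BsaI/T4 ligase (1 h, 37 °C), PCR-amplified and sequenced on an Illumina NextSeq500. Binding signal is the read frequency of each hexamer for a given factor divided by its frequency in the tag-only sample.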
# ELK1 = target: T2, ELK1 (Homo sapiens, UniProt P19419 1-428)
# T2 sequence: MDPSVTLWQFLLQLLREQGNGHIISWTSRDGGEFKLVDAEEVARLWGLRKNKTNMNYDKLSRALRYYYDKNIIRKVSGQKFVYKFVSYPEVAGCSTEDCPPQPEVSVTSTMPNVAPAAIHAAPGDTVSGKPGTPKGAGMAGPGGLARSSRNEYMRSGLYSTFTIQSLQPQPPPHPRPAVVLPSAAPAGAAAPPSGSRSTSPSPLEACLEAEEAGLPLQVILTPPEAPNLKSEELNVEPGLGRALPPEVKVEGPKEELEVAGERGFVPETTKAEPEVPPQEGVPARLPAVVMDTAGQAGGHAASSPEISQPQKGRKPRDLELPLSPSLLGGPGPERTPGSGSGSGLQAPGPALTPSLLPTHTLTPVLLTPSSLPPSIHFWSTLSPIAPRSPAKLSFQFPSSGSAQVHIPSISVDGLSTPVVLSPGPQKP
# Summary of the method: as §1
# GABPA = target: T3, GABPA (Homo sapiens, UniProt Q06546 1-454)
# T3 sequence: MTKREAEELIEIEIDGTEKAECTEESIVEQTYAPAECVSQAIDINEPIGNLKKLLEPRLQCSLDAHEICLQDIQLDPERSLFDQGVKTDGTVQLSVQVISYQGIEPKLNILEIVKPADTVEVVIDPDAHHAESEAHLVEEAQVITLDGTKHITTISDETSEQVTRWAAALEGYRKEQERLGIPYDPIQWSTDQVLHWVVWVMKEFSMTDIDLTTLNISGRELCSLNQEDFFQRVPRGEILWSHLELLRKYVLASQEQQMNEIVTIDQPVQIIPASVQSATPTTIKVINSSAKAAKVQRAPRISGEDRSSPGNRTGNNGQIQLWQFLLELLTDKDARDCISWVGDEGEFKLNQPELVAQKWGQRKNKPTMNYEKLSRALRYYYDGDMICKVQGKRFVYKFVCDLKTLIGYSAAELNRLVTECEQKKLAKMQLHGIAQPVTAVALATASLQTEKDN
# Summary of the method: as §1
# ELF1 = ELF1 (Homo sapiens, UniProt P32519 1-619)
# Summary of the method: as §1
# EHF = target: T4, EHF (Homo sapiens, UniProt Q9NZC4 1-300)
# T4 sequence: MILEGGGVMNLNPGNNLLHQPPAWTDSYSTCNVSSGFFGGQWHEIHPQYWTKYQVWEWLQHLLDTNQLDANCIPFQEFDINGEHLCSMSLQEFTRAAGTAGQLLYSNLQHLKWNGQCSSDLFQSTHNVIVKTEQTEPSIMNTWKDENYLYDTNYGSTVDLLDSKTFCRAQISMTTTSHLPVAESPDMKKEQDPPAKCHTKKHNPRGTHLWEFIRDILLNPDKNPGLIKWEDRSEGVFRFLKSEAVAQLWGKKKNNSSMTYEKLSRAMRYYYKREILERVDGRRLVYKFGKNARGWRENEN
# Summary of the method: as §1
# SPI1 = SPI1 (Homo sapiens, UniProt P17947 1-270)
# Summary of the method: as §1
# ELK3 = target: T5, ELK3 (Homo sapiens, UniProt P41970 1-407)
# T5 sequence: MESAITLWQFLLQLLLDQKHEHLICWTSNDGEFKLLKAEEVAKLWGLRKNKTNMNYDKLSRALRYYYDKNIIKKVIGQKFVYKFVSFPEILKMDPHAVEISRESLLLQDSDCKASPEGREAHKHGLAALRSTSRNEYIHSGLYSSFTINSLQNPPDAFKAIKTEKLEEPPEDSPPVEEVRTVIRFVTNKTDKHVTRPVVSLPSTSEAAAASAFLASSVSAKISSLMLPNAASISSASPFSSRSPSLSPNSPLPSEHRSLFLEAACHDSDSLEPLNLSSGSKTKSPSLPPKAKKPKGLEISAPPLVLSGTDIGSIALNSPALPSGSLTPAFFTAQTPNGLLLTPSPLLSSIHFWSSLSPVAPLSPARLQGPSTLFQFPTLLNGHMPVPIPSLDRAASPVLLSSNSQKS
# Summary of the method: as §1
# FEV = target: T6, FEV (Homo sapiens, UniProt Q99581 1-238)
# T6 sequence: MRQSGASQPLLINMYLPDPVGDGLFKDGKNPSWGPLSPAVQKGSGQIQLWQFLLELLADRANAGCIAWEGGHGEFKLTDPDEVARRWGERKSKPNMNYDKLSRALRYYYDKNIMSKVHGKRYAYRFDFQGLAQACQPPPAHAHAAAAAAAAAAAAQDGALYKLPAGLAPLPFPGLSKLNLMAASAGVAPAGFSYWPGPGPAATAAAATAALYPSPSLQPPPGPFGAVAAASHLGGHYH
# Summary of the method: as §1
# ETV5 = ETV5 (Homo sapiens, UniProt P41161 1-510)
# Summary of the method: as §1
# SPIC = target: T7, SPIC (Homo sapiens, UniProt Q8N5J4 1-248)
# T7 sequence: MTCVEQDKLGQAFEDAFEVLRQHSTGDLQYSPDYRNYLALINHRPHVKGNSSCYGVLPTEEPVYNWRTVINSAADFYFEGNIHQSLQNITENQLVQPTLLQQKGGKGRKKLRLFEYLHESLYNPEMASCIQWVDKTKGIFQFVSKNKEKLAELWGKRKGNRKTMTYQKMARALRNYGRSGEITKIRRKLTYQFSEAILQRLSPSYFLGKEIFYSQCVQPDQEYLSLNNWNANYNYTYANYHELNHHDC
# Summary of the method: as §1
# ELF4 = ELF4 (Homo sapiens, UniProt Q99607 1-663)
# Summary of the method: as §1
# ETV1 = ETV1 (Homo sapiens, UniProt P50549 1-477)
# Summary of the method: as §1
# ERF = target: T8, ERF (Homo sapiens, UniProt P50548 1-548)
# T8 sequence: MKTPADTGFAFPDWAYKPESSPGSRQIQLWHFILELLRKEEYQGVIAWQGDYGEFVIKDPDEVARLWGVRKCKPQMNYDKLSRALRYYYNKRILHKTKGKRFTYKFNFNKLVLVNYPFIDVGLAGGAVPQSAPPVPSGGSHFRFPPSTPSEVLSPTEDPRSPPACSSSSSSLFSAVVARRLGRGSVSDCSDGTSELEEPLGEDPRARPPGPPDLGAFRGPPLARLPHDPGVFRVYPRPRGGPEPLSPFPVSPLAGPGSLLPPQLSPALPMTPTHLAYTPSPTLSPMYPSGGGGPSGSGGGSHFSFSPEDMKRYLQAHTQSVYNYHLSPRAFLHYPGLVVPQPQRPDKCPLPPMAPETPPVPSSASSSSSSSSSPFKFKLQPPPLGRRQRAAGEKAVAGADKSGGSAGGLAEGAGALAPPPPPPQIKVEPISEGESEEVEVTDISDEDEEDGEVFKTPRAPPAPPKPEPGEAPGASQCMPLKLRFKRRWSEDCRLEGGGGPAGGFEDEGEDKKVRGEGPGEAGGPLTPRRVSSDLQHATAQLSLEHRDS
# Summary of the method: as §1
# ETV3L = target: T9, ETV3L (Homo sapiens, UniProt Q6ZN32 1-361)
# T9 sequence: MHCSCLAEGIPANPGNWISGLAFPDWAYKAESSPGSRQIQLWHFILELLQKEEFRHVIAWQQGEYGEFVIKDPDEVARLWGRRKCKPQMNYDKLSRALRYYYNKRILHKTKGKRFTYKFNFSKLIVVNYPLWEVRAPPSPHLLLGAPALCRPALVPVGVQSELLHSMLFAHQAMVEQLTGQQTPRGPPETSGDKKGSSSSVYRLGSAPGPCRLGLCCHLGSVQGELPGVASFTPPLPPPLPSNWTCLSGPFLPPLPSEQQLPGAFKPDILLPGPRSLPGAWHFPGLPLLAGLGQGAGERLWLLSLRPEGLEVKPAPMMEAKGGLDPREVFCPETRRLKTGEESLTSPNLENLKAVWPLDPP
# Summary of the method: as §1
# ETS2 = target: T10, ETS2 (Homo sapiens, UniProt P15036 1-469)
# T10 sequence: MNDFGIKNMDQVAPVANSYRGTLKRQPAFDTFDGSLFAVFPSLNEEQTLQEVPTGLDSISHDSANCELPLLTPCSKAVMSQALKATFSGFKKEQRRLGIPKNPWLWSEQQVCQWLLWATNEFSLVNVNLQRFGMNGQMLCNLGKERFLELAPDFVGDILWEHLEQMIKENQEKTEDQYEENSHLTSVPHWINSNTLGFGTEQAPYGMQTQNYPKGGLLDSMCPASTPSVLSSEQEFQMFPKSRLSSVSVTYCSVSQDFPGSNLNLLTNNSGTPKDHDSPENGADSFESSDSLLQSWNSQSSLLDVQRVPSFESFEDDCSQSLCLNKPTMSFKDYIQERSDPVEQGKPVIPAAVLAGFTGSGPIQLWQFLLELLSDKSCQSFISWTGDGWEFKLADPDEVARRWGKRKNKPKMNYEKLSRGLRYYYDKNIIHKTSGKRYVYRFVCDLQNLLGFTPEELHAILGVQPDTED
# Summary of the method: as §1
# ETV3 = target: T11, ETV3 (Homo sapiens, UniProt P41162-2 1-143)
# T11 sequence: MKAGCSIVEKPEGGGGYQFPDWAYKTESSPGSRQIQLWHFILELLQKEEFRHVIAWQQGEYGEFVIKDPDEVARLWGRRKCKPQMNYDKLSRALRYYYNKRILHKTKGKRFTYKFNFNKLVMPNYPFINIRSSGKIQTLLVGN
# Summary of the method: as §1
# ETV6 = ETV6 (Homo sapiens, UniProt P41212 1-452)
# Summary of the method: as §1
# Chain of ETV6 (P41212 whole entry): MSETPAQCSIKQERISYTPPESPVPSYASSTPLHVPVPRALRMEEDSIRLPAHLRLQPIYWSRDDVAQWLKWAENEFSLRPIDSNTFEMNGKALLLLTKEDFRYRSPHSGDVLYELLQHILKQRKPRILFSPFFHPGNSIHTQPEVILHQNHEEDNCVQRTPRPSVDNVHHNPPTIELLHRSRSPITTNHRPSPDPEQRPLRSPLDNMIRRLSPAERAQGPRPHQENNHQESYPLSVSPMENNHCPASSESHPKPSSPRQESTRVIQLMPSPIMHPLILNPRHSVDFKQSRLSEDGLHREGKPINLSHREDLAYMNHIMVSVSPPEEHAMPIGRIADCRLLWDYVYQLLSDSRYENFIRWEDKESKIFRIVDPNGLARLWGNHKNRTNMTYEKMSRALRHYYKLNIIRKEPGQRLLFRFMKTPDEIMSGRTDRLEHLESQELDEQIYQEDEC
# Chain of ELF4 (Q99607 whole entry): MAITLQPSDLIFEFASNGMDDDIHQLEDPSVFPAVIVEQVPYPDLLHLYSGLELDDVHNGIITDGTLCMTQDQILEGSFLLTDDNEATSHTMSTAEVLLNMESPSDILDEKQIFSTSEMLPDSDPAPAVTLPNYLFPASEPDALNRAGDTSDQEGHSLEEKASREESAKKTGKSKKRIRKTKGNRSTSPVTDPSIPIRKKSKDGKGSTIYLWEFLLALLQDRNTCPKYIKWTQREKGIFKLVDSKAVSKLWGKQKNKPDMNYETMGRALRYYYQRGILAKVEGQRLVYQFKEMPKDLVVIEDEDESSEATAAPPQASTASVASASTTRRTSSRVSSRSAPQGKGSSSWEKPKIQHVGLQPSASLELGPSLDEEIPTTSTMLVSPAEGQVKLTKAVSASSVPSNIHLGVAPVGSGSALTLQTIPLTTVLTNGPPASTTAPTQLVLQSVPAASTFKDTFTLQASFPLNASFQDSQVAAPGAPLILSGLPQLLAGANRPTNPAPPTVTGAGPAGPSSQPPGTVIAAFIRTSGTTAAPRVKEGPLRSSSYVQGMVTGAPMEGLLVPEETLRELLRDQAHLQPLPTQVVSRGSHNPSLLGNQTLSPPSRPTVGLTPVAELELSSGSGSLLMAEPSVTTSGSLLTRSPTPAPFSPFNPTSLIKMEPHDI
# Chain of ETV1 (P50549 whole entry): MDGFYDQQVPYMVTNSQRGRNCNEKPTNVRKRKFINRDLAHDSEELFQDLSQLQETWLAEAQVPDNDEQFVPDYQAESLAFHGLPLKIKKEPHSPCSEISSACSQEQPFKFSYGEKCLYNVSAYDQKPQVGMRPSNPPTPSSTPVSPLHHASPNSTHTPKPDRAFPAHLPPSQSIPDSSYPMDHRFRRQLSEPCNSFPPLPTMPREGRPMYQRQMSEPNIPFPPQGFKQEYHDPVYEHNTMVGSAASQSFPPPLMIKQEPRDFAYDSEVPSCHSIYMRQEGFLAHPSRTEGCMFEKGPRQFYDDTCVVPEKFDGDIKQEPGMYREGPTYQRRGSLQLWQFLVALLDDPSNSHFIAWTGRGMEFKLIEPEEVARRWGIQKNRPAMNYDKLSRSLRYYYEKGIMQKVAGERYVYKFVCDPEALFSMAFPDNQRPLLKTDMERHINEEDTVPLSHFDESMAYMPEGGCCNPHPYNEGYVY
# Chain of ETV5 (P41161 whole entry): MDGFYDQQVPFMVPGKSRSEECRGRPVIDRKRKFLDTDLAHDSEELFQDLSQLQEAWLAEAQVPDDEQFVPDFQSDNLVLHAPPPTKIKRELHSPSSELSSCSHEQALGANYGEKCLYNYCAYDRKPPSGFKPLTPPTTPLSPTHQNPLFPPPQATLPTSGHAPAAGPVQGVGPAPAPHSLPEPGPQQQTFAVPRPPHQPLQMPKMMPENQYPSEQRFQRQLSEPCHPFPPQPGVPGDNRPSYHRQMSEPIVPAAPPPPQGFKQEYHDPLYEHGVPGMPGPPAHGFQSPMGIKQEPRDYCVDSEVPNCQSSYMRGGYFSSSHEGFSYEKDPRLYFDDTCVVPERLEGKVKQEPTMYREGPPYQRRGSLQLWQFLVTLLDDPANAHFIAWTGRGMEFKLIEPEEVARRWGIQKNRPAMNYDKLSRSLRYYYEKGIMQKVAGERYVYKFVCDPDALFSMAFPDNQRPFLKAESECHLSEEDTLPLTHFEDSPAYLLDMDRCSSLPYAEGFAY
# Chain of ELF1 (P32519 whole entry): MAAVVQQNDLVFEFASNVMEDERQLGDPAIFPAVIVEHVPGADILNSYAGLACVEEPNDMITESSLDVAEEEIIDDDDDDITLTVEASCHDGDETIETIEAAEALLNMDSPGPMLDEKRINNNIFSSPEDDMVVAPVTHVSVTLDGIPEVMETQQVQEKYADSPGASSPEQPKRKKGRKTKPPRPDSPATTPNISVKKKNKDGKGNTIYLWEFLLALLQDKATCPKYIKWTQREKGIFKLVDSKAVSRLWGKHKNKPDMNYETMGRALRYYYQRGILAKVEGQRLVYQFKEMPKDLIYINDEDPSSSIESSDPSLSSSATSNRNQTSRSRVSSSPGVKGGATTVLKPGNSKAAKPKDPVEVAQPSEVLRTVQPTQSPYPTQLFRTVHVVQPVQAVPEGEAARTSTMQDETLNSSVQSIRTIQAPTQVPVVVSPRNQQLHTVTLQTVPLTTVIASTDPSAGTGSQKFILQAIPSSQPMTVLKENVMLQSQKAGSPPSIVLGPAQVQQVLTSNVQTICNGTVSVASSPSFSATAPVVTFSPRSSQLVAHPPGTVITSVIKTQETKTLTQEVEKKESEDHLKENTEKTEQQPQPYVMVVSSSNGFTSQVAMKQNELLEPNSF
sequence,measurement,setting,value
TGCGGC,binding signal,FLI1,"1.06 fold enrichment (6-mer frequency, TF over GST control)"
same,binding signal,ELK1,"1.04 fold enrichment (6-mer frequency, TF over GST control)"
same,binding signal,GABPA,"1.09 fold enrichment (6-mer frequency, TF over GST control)"
same,binding signal,ELF1,"1.05 fold enrichment (6-mer frequency, TF over GST control)"
same,binding signal,EHF,"1.07 fold enrichment (6-mer frequency, TF over GST control)"
same,binding signal,SPI1,"1.11 fold enrichment (6-mer frequency, TF over GST control)"
same,binding signal,ELK3,"1.01 fold enrichment (6-mer frequency, TF over GST control)"
same,binding signal,FEV,"1.02 fold enrichment (6-mer frequency, TF over GST control)"
same,binding signal,ETV5,"1.06 fold enrichment (6-mer frequency, TF over GST control)"
same,binding signal,SPIC,"1.19 fold enrichment (6-mer frequency, TF over GST control)"
same,binding signal,ELF4,"1.13 fold enrichment (6-mer frequency, TF over GST control)"
same,binding signal,ETV1,"1.08 fold enrichment (6-mer frequency, TF over GST control)"
same,binding signal,ERF,"1.14 fold enrichment (6-mer frequency, TF over GST control)"
same,binding signal,ETV3L,"1.03 fold enrichment (6-mer frequency, TF over GST control)"
same,binding signal,ETS2,"1.05 fold enrichment (6-mer frequency, TF over GST control)"
same,binding signal,ETV3,"1.03 fold enrichment (6-mer frequency, TF over GST control)"
same,binding signal,ETV6,"1 fold enrichment (6-mer frequency, TF over GST control)"

# Source: PMC7862700, “An all-to-all approach to the identification of sequence-specific readers for epigenetic DNA modifications on cytosine”
